Screening results (PubChem)
Hits are enriched below; roughly 1.6% of the tested compounds scored in any of these assays.
KCNQ2 block = KCNQ2 (rat) channel inhibition | B-score at 10 µM | CHO-K1 KCNQ2, FluxOR thallium flux, 20 min; stronger effect = lower value | O88943 | AID 2156 | 310,000 compounds, 1.1% hits;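 active means fluorescence ratio B-score at most minus 3 library SDs, with starting brightness B-score within 2 library SDs, cut at about -5.5 in these data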
KCNQ2 enhance = potentiators of rat KCNQ2 potassium channel | CHO-K1 KCNQ2, FluxOR thallium flux fluorescence; stronger effect = higher value | B-score at 10 µM | 310,000 compounds, 0.54% hits;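 active means fluorescence ratio B-score at least 3 SD of library B-scores, with initial fluorescence B-score within 3 of them, cut at about 5.3 in these data; same plate scores as AID 2156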;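 further: B-score of peak minus minimum over baseline fluorescence ratio after K+ and Tl+ stimulus; positive B-score means potentiation of KCNQ2 with more thallium influx and brighter signal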
Kir21 conf inh = confirmation of mouse Kir2.1 potassium channel inhibitors; shares compounds with KCNQ2 enhance; Kir2.1-expressing cells, FluxOR thallium flux fluorescence; stronger effect = lower value; Tl flux remaining, % of negative control (stronger effect = lower value), % at 10 µM; 2,300 compounds, 41% hits; AID 2032;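 active means Primary-screen hit whose thallium flux fell at least 3 control SD below untreated wells in both duplicates, with normal baseline fluorescence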
HEK293 Tl flux = parental HEK293 activity in Kir2.1 inhibitor counter-screen; FluxOR signal as % of negative control (100 = no effect), % at 10 µM; 2,300 compounds, 19% hits; shares compounds with KCNQ2 enhance; parental HEK293 cells, FluxOR thallium flux fluorescence; 0% = unstimulated blank wells;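 active means dye signal at least 3 control SD above or below untreated wells in both duplicates, raw fluorescence within 3, either direction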;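 further: percent is based on the flux ratio of peak minus minimum fluorescence over baseline F0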
CHO-K1 Tl ctr = counter-screen for KCNQ2 potentiators: effect in parental CHO-K1 cells; activity increase over 3SD of controls, % at 10 µM; AID 2282; FluxOR thallium flux fluorescence; zero = vehicle mean+3SD, 100% = vehicle-minus-blank window; 1,200 compounds, 43% hits; shares compounds with KCNQ2 enhance;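 active means signal rise of at least 3 SD above the untreated control mean, in both duplicate wells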;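 further: counter screen of KCNQ2 potentiator hits so any rise reflects channel-independent effects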
KCNQ1 sel pot = selectivity of KCNQ2 potentiators: effect on human KCNQ1; shares compounds with KCNQ2 enhance; CHO KCNQ1 stable, FluxOR thallium flux fluorescence; beyond 3SD, as % of vehicle-control signal; activation over 3SD threshold, % at 10 µM; 1,200 compounds, 28% hits;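 active means fluorescence ratio rise of at least 3 SD of vehicle wells above their mean, in both replicate wells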
KCNQ2 pot conf = confirmation of rat KCNQ2 potassium channel potentiators. shares compounds with KCNQ2 enhance. potentiation, less the hit threshold, % at 10 µM. CHO-KCNQ2 cells, FluxOR thallium flux fluorescence. 1,200 compounds, 68% hits;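 active means fluorescence ratio rising 3 SD or more over the vehicle control mean in both replicates, plus primary screen hit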;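 further: peak minus minimum thallium fluorescence divided by baseline after K/Tl stimulus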
Kir2-1 sel = selectivity of KCNQ2 potentiators: effect on mouse Kir2.1 | shares compounds with KCNQ2 enhance | HEK293 Kir2.1, FluxOR thallium flux fluorescence | activity over 3SD threshold, % at 10 µM | 1,200 compounds, 2% hits | AID 2345;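 active means fluorescence ratio rise of at least 3 SD above the vehicle-control mean, seen in both replicates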
KCNQ2 W236L MoA = KCNQ2 potentiators acting on retigabine-insensitive rat KCNQ2 W236L mutant. 940 compounds, 10% hits. CHO KCNQ2-W236L, automated patch clamp current. current increase over 3SD of negative controls (%), stronger effect = higher value, % at 25 µM. shares compounds with KCNQ2 enhance;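 active means current increase at least 3 SD of the untreated controls above them in both duplicate recordings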
Target sequence (O88943 whole entry W236L, looked up): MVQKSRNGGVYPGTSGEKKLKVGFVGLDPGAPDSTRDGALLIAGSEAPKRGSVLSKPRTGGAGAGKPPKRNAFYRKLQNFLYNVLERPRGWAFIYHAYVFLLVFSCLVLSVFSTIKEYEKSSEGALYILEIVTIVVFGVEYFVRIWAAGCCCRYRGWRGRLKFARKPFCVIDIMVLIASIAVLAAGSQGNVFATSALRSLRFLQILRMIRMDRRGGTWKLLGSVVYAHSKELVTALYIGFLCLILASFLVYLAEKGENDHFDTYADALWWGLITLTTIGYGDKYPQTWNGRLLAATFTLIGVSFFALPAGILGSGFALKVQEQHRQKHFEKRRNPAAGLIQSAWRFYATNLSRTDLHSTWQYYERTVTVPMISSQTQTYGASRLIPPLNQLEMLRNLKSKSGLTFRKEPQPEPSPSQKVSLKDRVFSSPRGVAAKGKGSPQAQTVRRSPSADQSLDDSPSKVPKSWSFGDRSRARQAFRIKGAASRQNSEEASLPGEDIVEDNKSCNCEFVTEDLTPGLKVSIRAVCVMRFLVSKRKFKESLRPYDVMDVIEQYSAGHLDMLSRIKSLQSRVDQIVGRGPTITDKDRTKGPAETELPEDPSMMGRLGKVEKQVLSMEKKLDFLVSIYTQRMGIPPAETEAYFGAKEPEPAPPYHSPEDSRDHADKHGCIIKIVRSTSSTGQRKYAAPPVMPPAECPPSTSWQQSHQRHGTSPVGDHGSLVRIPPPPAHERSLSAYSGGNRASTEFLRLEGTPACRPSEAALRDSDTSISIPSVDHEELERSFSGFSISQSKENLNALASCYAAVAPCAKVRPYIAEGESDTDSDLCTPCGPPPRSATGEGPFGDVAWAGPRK
Each line names hits and unclear results; the compound was inactive in the other large screens (follow-up assays come after a bar, where shown); ! = not confirmed by another sample.

COc1cc2c(cc1NC(=O)CSc1nnc(Cc3cccs3)n1Cc1ccco1)oc1ccccc12	none (no result: KCNQ2 enhance)
CCc1ncc(CN2CCCCC2C(=O)Nc2ccc(Oc3ccccc3)nc2)cn1 (configuration not stated)	none
NS(=O)(=O)c1ccc(NCc2ccccc2OCc2ccccc2F)cc1	none
COc1cccc(C(=O)N2c3cc(C)ccc3OCC2C(C)(C)C)c1 (configuration not stated)	none (no result: KCNQ2 enhance)
c1coc(CSc2ncnc3c2oc2ccccc23)c1	none
CC(OC(=O)CN1C(=O)NC2(CCCC2)C1=O)C(=O)c1ccccc1 (configuration not stated)	none (no result: KCNQ2 enhance)
O=C(NC1(O)C(=O)c2ccccc2C1=O)c1ccc(C(F)(F)F)cc1	none (no result: KCNQ2 enhance)
Cc1ccc(C(=O)Oc2cc(C)n(C)c(=O)c2)cc1	none (no result: KCNQ2 enhance)
Cc1cc(Cl)ccc1NC(=O)CSc1nnc(-c2ccncc2)n1Cc1ccco1	none
O=C(O)[C@H](Cc1ccccc1)NC(=O)N1CCN(c2ccc(F)cc2)CC1	none
Cc1ccnc(NC(=O)CNC(=O)Cc2cccc3ccccc23)c1	none
COc1ccc2nc(NC(=S)NC(=O)c3ccco3)sc2c1	KCNQ2 enhance 13 | Kir21 conf inh inactive | HEK293 Tl flux inactive | CHO-K1 Tl ctr 3.0 | KCNQ1 sel pot 2.4 | KCNQ2 pot conf 6.4 | Kir2-1 sel inactive | KCNQ2 W236L MoA inactive
O=C(CN(Cc1cccs1)C(=O)CNS(=O)(=O)c1ccc(Cl)cc1)NCC1CCCO1 (configuration not stated)	none (no result: KCNQ2 enhance)
S=c1[nH]nc(-c2cccs2)n1/N=C/c1c(Cl)cccc1Cl	KCNQ2 enhance 7.36 | Kir21 conf inh inactive | HEK293 Tl flux inactive | CHO-K1 Tl ctr inactive | KCNQ1 sel pot inactive | KCNQ2 pot conf 7.3 | Kir2-1 sel inactive | KCNQ2 W236L MoA inactive
Cc1ccc(-c2nn(-c3ccccc3)cc2C=O)o1	none
COc1cc2nc(CN3CCC(C(O)(c4ccccc4)c4ccccc4)CC3)[nH]c(=O)c2cc1OC	none
CCN(CC)CCNc1ncnc2c1[nH]c1ccc(OC)cc12	none
Cc1cccc(OCC(=O)Nc2cccc(-c3nnc(-c4ccccc4)o3)c2)c1C	none
Cc1cc(Cl)cc(Br)c1OCCCNCC(C)O (configuration not stated)	none | Kir21 conf inh 27.0% | HEK293 Tl flux inactive
O=C1C2C(C(=O)N1CCN1CCN(Cc3ccc([N+](=O)[O-])cc3)CC1)[C@H]1C=C[C@@H]2C1 (some centres not stated)	none (no result: KCNQ2 enhance)
CC(C)C[C@@]12C(=O)N(c3cccc(F)c3)C(=O)N1[C@H](c1ccc(Cl)cc1)[C@@H]1C(=O)N(C3CCCCC3)C(=O)[C@@H]12	none (no result: KCNQ2 enhance)
CCc1nc(OCC(=O)c2ccccc2)c(C#N)c2c1COC(C)(C)C2	KCNQ2 enhance 9.58 | Kir21 conf inh inactive | HEK293 Tl flux inactive | CHO-K1 Tl ctr 57.0 | KCNQ1 sel pot inactive | KCNQ2 pot conf 20.5 | Kir2-1 sel inactive | KCNQ2 W236L MoA inactive
O=C(CCNc1ccc(F)cc1)c1cccc([N+](=O)[O-])c1	none (no result: KCNQ2 enhance)
Cc1cc(C)cc(NS(=O)(=O)c2ccc(-c3cnc(C4CC4)o3)cc2)c1	none (no result: KCNQ2 enhance)
CCn1c(C(=O)OC)cc2c1ccn2-c1ccc(F)cc1	none (no result: KCNQ2 enhance)
OC(COc1ccc2cc(Br)ccc2c1)CN1CCCC1 (configuration not stated)	none (no result: KCNQ2 enhance) | Kir21 conf inh 38% | HEK293 Tl flux inactive
O=C(NCc1ccc2c(c1)OCO2)Nc1cccc(Cl)c1	KCNQ2 enhance 20.9 | Kir21 conf inh inactive | HEK293 Tl flux inactive | CHO-K1 Tl ctr inactive | KCNQ1 sel pot inactive | KCNQ2 pot conf 69.6 | Kir2-1 sel inactive | KCNQ2 W236L MoA inactive
CC(C)(C)SCCNC(=O)COc1ccc(Cl)cc1	none (no result: KCNQ2 enhance)
O=S(=O)(N1CCCCC1)N1CCN(CC(O)COc2ccc3cc(Br)ccc3c2)CC1 (configuration not stated)	none
COc1cc(OC)c(OC)cc1CN(C)CC1CCCN(CCc2ccccc2F)C1 (configuration not stated)	none
CCC1(C)Cc2c(sc3nc(SC)[nH]c(=S)c23)CO1 (configuration not stated)	KCNQ2 enhance 15.5 | Kir21 conf inh inactive | HEK293 Tl flux 456.5% | CHO-K1 Tl ctr inactive | KCNQ1 sel pot 32.0 | KCNQ2 pot conf 81.9 | Kir2-1 sel 0.1 | KCNQ2 W236L MoA inactive
COc1ccc(Cl)cc1NC(=O)CN(C)C1CCCCC1	none (no result: KCNQ2 enhance)
O=C(N/N=C/c1ccccn1)c1cc(Br)ccc1O	KCNQ2 enhance 7.3 | Kir21 conf inh inactive | HEK293 Tl flux 228% | CHO-K1 Tl ctr inactive | KCNQ1 sel pot inactive | KCNQ2 pot conf 44 | Kir2-1 sel inactive | KCNQ2 W236L MoA inactive
COc1ccc(CC(=O)Nc2ccccc2N2CCCC2)cc1	none | Kir21 conf inh 62% | HEK293 Tl flux inactive
CCOc1cccc(NC(=O)C2CC(=O)N(C)C(=Nc3cccc(F)c3)S2)c1 (configuration not stated)	KCNQ2 enhance 6.5 | Kir21 conf inh inactive | HEK293 Tl flux inactive | CHO-K1 Tl ctr inactive | KCNQ1 sel pot inactive | KCNQ2 pot conf inactive | Kir2-1 sel inactive
Cc1ccc(N=C(NO)c2cnccc2C(F)(F)F)c(C)c1	KCNQ2 enhance 7.4 | Kir21 conf inh inactive | HEK293 Tl flux inactive | CHO-K1 Tl ctr inactive | KCNQ1 sel pot inactive | KCNQ2 pot conf inactive | Kir2-1 sel inactive
CC(C)[C@H](NC(=O)OC(C)(C)C)c1nnc(S(=O)(=O)Cc2c(F)cccc2Cl)o1	none
Cc1ccc2nc3c(c(N)c2c1)CCN3C	none
CCOc1ccc(N2C(=O)C3=C(C(c4ccc(Cl)cc4)=NCCN3)C2c2cccnc2)cc1 (configuration not stated)	none (no result: KCNQ2 enhance)
CC1=C(C(N)=O)C(c2cccs2)n2nc(-c3cccc(C)c3)nc2N1 (configuration not stated)	none
COc1cc(OC)cc(C(=O)Nc2ccc(C(=O)c3ccncc3)cc2)c1	KCNQ2 enhance 11.3 | Kir21 conf inh inactive | HEK293 Tl flux inactive | CHO-K1 Tl ctr 28.2 | KCNQ1 sel pot 42.5 | KCNQ2 pot conf 19.6 | Kir2-1 sel inactive | KCNQ2 W236L MoA inactive
COc1ccc(-c2csc(NC(=S)NC(=O)c3ccco3)n2)cc1	none
O=C(NCC1CCCCC1)c1ccc(F)cc1Cl	none (no result: KCNQ2 enhance)
CC(C)Cc1ccc(/C(=N/O)C(=O)O)s1	KCNQ2 enhance 7.1 | Kir21 conf inh inactive | HEK293 Tl flux inactive | CHO-K1 Tl ctr 23 | KCNQ1 sel pot inactive | KCNQ2 pot conf 27 | Kir2-1 sel inactive | KCNQ2 W236L MoA inactive
Cc1ccc(/C=C2/Sc3ccc(C(=O)NCCN4CCOCC4)cc3NC2=O)cc1	none (no result: KCNQ2 enhance)
O=C(COc1ccccc1)N(Cc1ccco1)c1ccc(O)cc1	none (no result: KCNQ2 enhance)
Cc1ccc2cc(C(c3nnnn3C3CCCC3)N(Cc3ccccc3)Cc3ccco3)c(=O)[nH]c2c1 (configuration not stated)	none (no result: KCNQ2 enhance)
